Experimental data from PubChem BioAssay (NCATS).
Records with an inconclusive call do not appear. The source made the active and inactive calls. Calls follow the shape of the dose curve; as a rule, active = well fitted curve in the direction sought with a large enough effect; inconclusive = small, poorly fitted or top-dose-only effect, or another doubt; inactive = no such curve, though single readings can be large; an effect the other way counts as inactive or inconclusive.

Assays:
[1] = biological target: Cellular tumor antigen p53 (Homo sapiens) (UniProt P04637); assay: Primary qHTS for small molecule compounds that upregulate eGFP-tagged delta133p53alpha (in N-terminal) cells. (AID 2060322); conditions: NCI-H358 eGFP-delta133p53alpha fluorescence, 24 h; activation: hits give high values;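 also: cells pre-induced with doxycycline then dosed without doxycycline; series mostly up to about 56 µM; 0% = DMSO vehicle and 100% = reference activator; nearly all actives have a fitted effect of over 75% in size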
Sequence of Cellular tumor antigen p53 (Homo sapiens) (P04637 whole entry, looked up): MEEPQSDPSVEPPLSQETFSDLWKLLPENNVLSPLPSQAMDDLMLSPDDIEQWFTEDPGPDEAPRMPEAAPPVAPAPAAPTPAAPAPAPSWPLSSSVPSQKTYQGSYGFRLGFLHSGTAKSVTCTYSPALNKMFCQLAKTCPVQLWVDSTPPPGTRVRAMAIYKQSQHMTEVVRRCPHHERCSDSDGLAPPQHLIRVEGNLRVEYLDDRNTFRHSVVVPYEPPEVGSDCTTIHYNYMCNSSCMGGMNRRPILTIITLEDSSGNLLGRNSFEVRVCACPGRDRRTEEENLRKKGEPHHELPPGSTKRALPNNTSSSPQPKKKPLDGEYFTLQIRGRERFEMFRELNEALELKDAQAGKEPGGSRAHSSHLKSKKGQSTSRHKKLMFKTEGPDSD
Procedure, shortened: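 NCI-H358 cells pre-induced 24 h with 10 ng/ml doxycycline for eGFP-delta133p53alpha, plated dox-free and exposed 24 h at 37C to titrated compounds. Fixed, Hoechst-stained; gated GFP peak intensity by laser scanning cytometry, normalized to DMSO (0%) and 57.5 uM 5-azacytidine (100%).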

[2] = biological target: Aldehyde dehydrogenase, mitochondrial (Homo sapiens) (UniProt P05091); assay: qHTS for Inhibitors of the Aldehyde Dehydrogenase Family (ALDH2) Primary screen (AID 2061308);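 also: plate controls were vehicle for no effect and reference inhibitor for full effect; nearly all actives have a fitted effect of over 55% in size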
[3] = biological target: Retinaldehyde dehydrogenase 3 (Homo sapiens) (UniProt P47895); assay: qHTS for Inhibitors of the Aldehyde Dehydrogenase Family (ALDH1A3) Validation screen (AID 2061312); also: % is scaled to controls: 0 for no effect and ±100 for the full control effect; nearly all actives have a fitted effect of over 45% in size
[4] = biological target: Retinaldehyde dehydrogenase 3 (Homo sapiens) (UniProt P47895); assay: qHTS for Inhibitors of the Aldehyde Dehydrogenase Family (ALDH1A3) Primary screen (AID 2061315);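 also: plate controls were DMSO vehicle for no effect and reference inhibitor for full effect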

CCCCc1ccc(C(=O)Nc2cc(-c3ccc(Cl)cc3)nn2-c2ccc(Cl)cc2)cc1
inactive: activation [1] 6.68% | Potency [2] | Potency [3] | Potency [4]

CCn1c2ccccc2c2cc(CNC)ccc21
inactive: activation [1] 12.4% | Potency [2] | Potency [3] | Potency [4]

COC(=O)c1ccc2c(c1)nc(NC(=O)c1ccccc1)n2CCCc1ccccc1
inactive: activation [1] -10% | Potency [2] | Potency [3] | Potency [4]

C[C@@H](N[C@H]1CCCC[C@@H]1NC(=O)c1ccc(Cl)cc1)c1cccc2ccccc12
inactive: activation [1] 21.5% | Potency [2] | Potency [3] | Potency [4]

CC(C)c1ccccc1OC(=O)NCCc1ccc2ccccc2c1
inactive: activation [1] 2.39% | Potency [2] | Potency [3] | Potency [4]

CCOc1c2c(c(OCC)c3ccccc13)C(=O)N(c1ccc(CC(=O)NS(=O)(=O)c3ccccc3)cc1)C2
inactive: activation [1] -25.3% | Potency [2] | Potency [3] | Potency [4]

Cn1ncnc1COc1nn2c(-c3cc(F)ccc3F)nnc2cc1C(C)(C)C
inactive: activation [1] -11.9% | Potency [2] | Potency [3] | Potency [4]

CC1(C)CCC(C)(C)c2cc(C3(c4ccc(C(=O)O)cc4)OCCO3)ccc21
inactive: activation [1] 2.39% | Potency [2] | Potency [3] | Potency [4]

O=C(NCCCN1CCC2(CC1)OCc1ccccc12)[C@H]1CCCN1Cc1ccccc1
inactive: activation [1] 0.477% | Potency [2] | Potency [3] | Potency [4]

COc1ccc(-c2nc(-c3cc(C(F)(F)F)cc(C(F)(F)F)c3)n(Cc3ccc(C(N)=O)cc3)c2-c2ccc(OC)cc2)cc1
inactive: activation [1] -11% | Potency [2] | Potency [3] | Potency [4]
